Sfp PPTase inh = blocks B. subtilis Sfp PPTase activity; Q9F4F7; Biochemical Sfp PPTase activity, qHTS; Potency, µM, for the others: largest response in the series, negative = inhibition, usual class: inhibitors; actives 3.5% (n = 310,000);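 also: the enzyme is Sfp with the accession as filed and its product quenches rhodamine fluorescence; potency is read from the fitted curve at half-maximal effect; 0% = enzyme reaction without inhibitor and -100% = no enzyme wells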
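Step 1, compound plus 15 nM Sfp-PPTase, 15 min, room temperature. Step 2, add rhodamine-CoA (5 uM) and BHQ-2-YbbR (12.5 uM). Step 3, read 525/598 nm fluorescence at 0 and 30 min.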
NPSR antagonist = neuropeptide S receptor (human) antagonism, cAMP. Q6W5P4. CHO-NPSR cells, cAMP TR-FRET, antagonist mode. Potency, µM (doses to about 38.3 µM), for the others: top-dose activity change, negative = inhibition, hits mostly inhibitors. actives 1% (n = 220,000); also: potency is read from the fitted curve at half-maximal effect; nearly all actives have a fitted effect of over 50% in size
Target sequence (Q6W5P4 whole entry, looked up): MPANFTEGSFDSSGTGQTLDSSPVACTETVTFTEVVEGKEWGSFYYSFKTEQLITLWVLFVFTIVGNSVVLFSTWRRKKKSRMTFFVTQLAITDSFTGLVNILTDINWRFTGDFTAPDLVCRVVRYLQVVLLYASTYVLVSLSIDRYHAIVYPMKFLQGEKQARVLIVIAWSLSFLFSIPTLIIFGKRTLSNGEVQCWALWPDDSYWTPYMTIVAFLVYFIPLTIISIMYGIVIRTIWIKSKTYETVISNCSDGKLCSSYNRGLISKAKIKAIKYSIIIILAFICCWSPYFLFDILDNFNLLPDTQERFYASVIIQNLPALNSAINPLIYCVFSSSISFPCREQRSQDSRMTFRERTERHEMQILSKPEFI
ALDH1A1 block = ALDH1A1 (human) enzyme inhibition; P00352; Purified ALDH1A1, NADH fluorescence, propionaldehyde substrate; Potency, µM (titrated, usually from 75.3 µM), for inactives: at the top dose activity, negative = inhibition, actives largely listed as inhibitors; actives 7.3% (n = 220,000); active = well fitted inhibition curve with a large enough effect, not every such curve was filed as active; inconclusive = small, poorly fitted or top-dose-only effect, or another doubt; inactive = no such curve, though single readings can be large or run the other way;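 also: potency is read from the fitted curve at half-maximal effect; plate controls were no enzyme wells and a reference inhibitor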
FBPA coupling cs = counter-screen for Giardia aldolase inhibitors: coupling enzyme system; coupling enzyme system counterscreen, AmpLite Red fluorescence; activity change, negative = inhibition, % at 58.2 µM, hits read low; actives 0.67% (n = 290,000); in the data active = activity change below about -30%
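Counterscreen lacking aldolase: glyceraldehyde-3-phosphate coupling-enzyme reagent preincubated 10 min at RT with compound (at 57.5 uM final), then substrate/coupling system with AmpLite Red added; fluorescence read at 525/598 nm after 20 min RT.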
GoLoco inh red = RGS12 GoLoco-Gai1 interaction inhibition | actives 0.44% (n = 230,000) | Potency, µM (top dose mostly 61.6 µM), for the others: top-dose activity, negative = inhibition, most hits filed as inhibitors | AID 880 | Gai1:RGS12 GoLoco peptide FP, rhodamine, 10 min; active = well fitted inhibition curve with a large enough effect, not every such curve was filed as active; inactive = no such curve, though single readings can be large or run the other way; also: potency is read from the fitted curve at half-maximal effect; nearly all actives have a fitted effect of over 30% in size
Target sequence (P63096 whole entry, looked up): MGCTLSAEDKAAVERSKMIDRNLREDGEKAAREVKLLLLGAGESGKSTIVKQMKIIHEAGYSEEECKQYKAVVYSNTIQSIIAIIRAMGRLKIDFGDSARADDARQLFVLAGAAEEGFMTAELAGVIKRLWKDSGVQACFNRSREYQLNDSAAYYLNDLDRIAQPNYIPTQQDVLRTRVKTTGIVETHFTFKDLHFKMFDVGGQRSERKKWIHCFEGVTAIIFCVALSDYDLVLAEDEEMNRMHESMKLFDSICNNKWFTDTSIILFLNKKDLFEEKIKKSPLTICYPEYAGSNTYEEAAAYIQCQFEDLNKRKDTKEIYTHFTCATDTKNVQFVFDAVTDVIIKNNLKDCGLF
KDM4E inh = inhibitors of human JMJD2E histone demethylase; B2RXH2; JMJD2E catalytic domain, FDH-coupled NADH fluorescence (FDH is formaldehyde dehydrogenase); Potency, µM (highest dose often 57.1 µM), without a hit: at the top dose activity change, negative = inhibition, usual class: inhibitors; actives 1.6% (n = 230,000); active = well fitted inhibition curve with a large enough effect, not every such curve was filed as active; inconclusive = small, poorly fitted or top-dose-only effect, or another doubt; inactive = no such curve, though single readings can be large or run the other way;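 also: potency is read from the fitted curve at half-maximal effect; 0% = wells with enzyme and -100% = buffer wells without enzyme; nearly all actives have a fitted effect of over 50% in size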
An asterisk follows results filed as active; ? = inconclusive; nt = not tested or not shown; ! = a repeat was not active; [ ] = dose if it differs, or a comment. This is a sample that favours compounds with a hit; in the whole collection about 8.5% have one here. Unless noted, calls follow the shape of the dose curve; as a rule, active = well fitted curve in the direction sought with a large enough effect; inconclusive = small, poorly fitted or top-dose-only effect, or another doubt; inactive = no such curve, though single readings can be large; an effect the other way counts as inactive or inconclusive. Unless noted, % is scaled to controls: 0 for no effect and ±100 for the full control effect.

SMILES	Sfp PPTase inh	NPSR antagonist	ALDH1A1 block	FBPA coupling cs	GoLoco inh red	KDM4E inh
COc1ccc(C(=O)ON=C2CCN(c3ccc([N+](=O)[O-])cc3)CC2)cc1	-4%	-13%[46.1 µM]	4µM*	1	-12%	4%
COc1ccc(CCn2c(-c3ccco3)nc3nc4ccccc4nc32)cc1	35µM*	-28%[46.1 µM]	?	-7	86%	?
CC1=C(C)C(=O)C(N2CCOCC2)=CC1=O	14%	-2%	-9%	-60*	2%	-24%
CC1=CC2=NC(=O)/C(=C/c3cccn3Cc3ccccc3)C(=N)N2O1	-8%	?	nt	-1	4%	-5%
CCN1C(=O)/C(=C\N(C)C)c2ccccc21	-7%	-5%[46.1 µM]	?	-2	4%	2%
O=C(Nc1ccc(O)cc1)c1cc(S(=O)(=O)N2CCCC2)ccc1Cl	15%	-7%[46.1 µM]	4.5µM*	3	nt	?
COCCn1nnnc1CN(CCc1ccccc1)Cc1cc2ccc(C)cc2[nH]c1=O	-18%	-23%[46.1 µM]	4.5µM*	-1	7%	4%
O=C(CCc1ccc(O)c(O)c1)N/N=C/c1ccc2c(c1)OCO2	40µM*	nt	nt	nt	nt	nt
O=C(COc1ccc(/C=N/NC(=O)c2cc3ccccc3o2)cc1Br)Nc1ccccc1	?	10µM*	?	0	57%	?
COc1cc(C(=O)N/N=C/c2sc(=O)n(-c3ccccc3)c2Cl)cc(OC)c1OC	10%	29%	?	2	78%	4%
COCCNC(=S)Nc1ccc([N+](=O)[O-])cc1C	56µM*	1%	?	2	5%	-13%
Cc1occc1-c1nnc(SCC(=O)NC2CC2)n1C(C)C	7%	nt	nt	3	nt	nt
Cc1nc2[nH]c(=S)[nH]c2cc1Br	-12%	-5%[46.1 µM]	18µM*	1	-8%	-1%
CC(C)OC(=O)c1cn(Cc2c(F)cccc2F)c2sc(-c3ccc(NC(=O)C(C)C)cc3)c(CN(C)Cc3ccccc3)c2c1=O	-4%	nt	nt	-1	nt	nt
CCOC(=O)C1(Cc2cccc(Cl)c2)CCCN(C(=O)c2cc(C(C)C)nn2C)C1 (stereo not given)	-7%	nt	nt	nt	nt	nt
CC(=O)c1cccc(CN(C)CC2CCCN(CCc3ccccc3C)C2)c1 (stereo not given)	10%	nt	nt	1	nt	nt
COc1ccc(OCC(=O)Nc2ccc(N3CCOCC3)cc2)cc1	-6%	-24%[46.1 µM]	-6%	0	-7%	0%
COc1ccc(NC(=O)c2sc(=S)[nH]c2N)cc1	56µM*	-22%[46.1 µM]	10µM*	-2	-13%	-21%
CCOc1ccc(NCC(=O)c2ccc(C)cc2)cc1	15%	-4%	3.2µM*	2	5%	-14%
COc1ccccc1N1CCN(C(c2cc3cc(C)ccc3[nH]c2=O)c2nnnn2C2CCCC2)CC1 (stereo not given)	?	-9%[46.1 µM]	14µM*	-15	-11%	-11%
COCCCn1c(SCC(=O)Nc2ccc3c(c2)OCCO3)nnc1-c1ccoc1C	-5%	-11%[46.1 µM]	?	2	4%	?
CCN1C(=O)/C(=C/C=C2\C=CN(CC)c3ccccc32)SC1=S	45µM*	3.2µM*	?	-36*	12%	?
CN(c1ccc(C(=O)NCCCn2ccnc2)cc1)S(C)(=O)=O	-9%	nt	nt	1	nt	nt
Cc1cc(C)nc(-n2nc(C)cc2NC(=O)CN2CCc3ccccc3C2)n1	3%	?	25µM*	-5	8%	-1%
N#CCCCS(=O)(=O)c1nnnn1-c1ccc(Br)cc1	1%	nt	20µM*	1	-1%	0%
SMILES	Sfp PPTase inh	NPSR antagonist	ALDH1A1 block	FBPA coupling cs	GoLoco inh red	KDM4E inh
C=C(C)C(=O)OCCCCCCCCCC	nt	nt	0%	nt	4%	nt
CCOC(=O)C(C)c1c(C)[nH]c(=S)[nH]c1=O (stereo not given)	-4%	0%[46.1 µM]	9%	0	-3%	-6%
Cc1oc(-c2ccc3c(c2)OCCO3)cc1C(=O)NC(CCC(=O)O)C(=O)O (stereo not given)	18µM*	-14%[46.1 µM]	7.9µM*	12	-28%	?
O=C1CCCC2=C1C1(O)C(=O)c3ccccc3C1(O)O2 (stereo not given)	9%	-1%[46.1 µM]	4µM*	-6	-2%	-5%
Cc1ccc(CNC(=O)CCCOc2cc(=O)n(C)c3ccccc23)o1	22µM*	-8%[46.1 µM]	20µM*	0	-19%	-9%
CC(Sc1nc2c(c(=O)[nH]1)CCCC2)C(=O)Nc1ccccc1C#N (stereo not given)	7%	nt	nt	1	nt	nt
NC(=S)Nc1ccc(C(F)(F)F)cc1Cl	4%	-13%	-6%	-2	-4%	2%
Cc1ccc(S(=O)(=O)/N=C(\CN2CCCCC2)N2CCOCC2)cc1	16%	-4%[46.1 µM]	11µM*	-2	2%	7%
Cc1ccc2oc(C(=O)N3CCC(O)(c4ccccc4)CC3)c(C)c2c1	-2%	nt	nt	0	nt	nt
Cc1cc(C)c(NC(=O)c2sc3nc4c(cc3c2N)C(=O)CC(C)(C)C4)c(C)c1	-14%	-24%	0.25µM*	0	3%	-3%
Cc1ccc2c(c1)C(O)(C1COC(C)(C)CC1=O)C(=O)N2C (stereo not given)	16%	5%	11%	-1	51%	10%
CCN(CC)c1ccc(CNC23CN4CN(CN(C4)C2)C3)cc1	12%	-6%[46.1 µM]	5µM*	-1	-22%	-27%
COc1ccccc1CNC(=O)CCCNC(=O)Cn1cnc2sc(C)c(C)c2c1=O	3%	nt	nt	3	nt	nt
Cc1ccc(/C=N/n2c(-c3ccccn3)n[nH]c2=S)o1	28µM*	-7%	?	0	1%	-8%
CC(=O)O[C@H]1C(=O)[C@@]2(C)[C@H]([C@H](OC(=O)c3ccccc3)[C@]3(O)C[C@H](OC(=O)[C@H](O)[C@@H](NC(=O)c4ccccc4)c4ccccc4)C(C)=C1C3(C)C)[C@]1(OC(C)=O)CO[C@@H]1C[C@@H]2O	50µM*!	nt	-8%	1	15%	10%
COc1ccc(Cl)cc1N1C(=O)CN(Cc2cc(OC)c(OC)c(OC)c2)C1=S	50µM*	nt	nt	-2	nt	nt
COc1ccccc1CN1C(=O)c2ccccc2C1C(=O)NC1CCC(C)CC1 (stereo not given)	-16%	-50%	-11%	1	15%	2%
CCC(C)(C)c1ccc(OCCCC[n+]2cccc(C)c2)c(C(C)(C)CC)c1	32µM*	?	-4%	0	4%	5%
Cc1cccc(C(=O)N2CCN(S(=O)(=O)N3CCCCCC3)CC2)c1	7%	nt	nt	-2	nt	nt
CCCCn1nnc(NC(=O)c2ccc(-c3ccccc3[N+](=O)[O-])o2)n1	14%	-9%	?	2	-6%	-6%
COc1ccccc1-c1c(C)oc2c(CN3CCCCC3C)c(O)ccc2c1=O (stereo not given)	10%	nt	nt	2	nt	nt
